Experiment [1] is described as follows: HepG2 liver cancer cell viability effects, profiling panel, resazurin fluorescence, 24 h, PK04 Diversity Set (AID 1172). Further: test concentration not given here. As to conditions: higher = more signal. For orientation: Resazurin is reduced to fluorescent resorufin, in cell work by metabolically active cells.
A short description of experiment [2]: basal S. cerevisiae growth modulation, no modifier, primary screen, OD600, strain BY4716, 24 h, basal condition (AID 1173). The note with it: OD600, 24 h, higher = more signal, called active from +8 up or from −8 down.
Experiment [3] in a line: MM1S myeloma cell viability, profiling panel, resazurin fluorescence, basal, 24 h, PK04 Diversity Set (AID 1174). Further: test concentration not given here. The note with it: higher = more signal, called active from +8 up or from −8 down.
The target in experiment [4] is Dihydroorotate dehydrogenase (quinone), mitochondrial (Plasmodium falciparum (isolate 3D7)) (UniProt Q08210). In words: PfDHODH enzyme inhibitors, primary screen, biochemical, C-terminal His tag, absorbance 600 nm (AID 1175).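 Further: recombinant parasite enzyme with a five histidine tag at its C terminus; test concentration not given here.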 As to conditions: DCIP absorbance 600 nm, higher = more signal, called active from +8 up or from −8 down.
Chain of Dihydroorotate dehydrogenase (quinone), mitochondrial (Plasmodium falciparum (isolate 3D7)) (Q08210 whole entry, looked up): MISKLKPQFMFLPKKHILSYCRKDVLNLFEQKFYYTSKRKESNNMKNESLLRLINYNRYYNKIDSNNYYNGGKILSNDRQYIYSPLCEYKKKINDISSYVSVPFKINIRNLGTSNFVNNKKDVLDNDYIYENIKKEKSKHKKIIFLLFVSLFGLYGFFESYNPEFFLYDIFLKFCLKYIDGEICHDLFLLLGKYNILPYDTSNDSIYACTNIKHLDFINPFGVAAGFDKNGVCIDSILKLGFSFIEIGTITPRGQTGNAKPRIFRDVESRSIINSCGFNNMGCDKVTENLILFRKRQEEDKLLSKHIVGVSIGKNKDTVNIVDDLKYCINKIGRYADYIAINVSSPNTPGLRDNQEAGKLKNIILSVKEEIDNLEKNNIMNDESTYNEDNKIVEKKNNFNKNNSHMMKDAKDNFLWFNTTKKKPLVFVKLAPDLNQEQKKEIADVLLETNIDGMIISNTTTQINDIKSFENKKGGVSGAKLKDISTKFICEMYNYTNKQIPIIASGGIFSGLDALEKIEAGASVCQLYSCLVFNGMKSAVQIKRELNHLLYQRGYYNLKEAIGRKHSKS
The nature of experiment [5]: P. aeruginosa biofilm formation inhibitors, primary screen, strain PAO1, LB-PBS medium, absorbance 600 nm (AID 1176). Further: test concentration not given here. The note with it: P. aeruginosa PAO1 growth/biofilm, A600, 12 h; higher = more signal.
Experiment [6] can be described thus: S. cerevisiae RM11-1a growth modifiers, primary screen, strain RM11-1a, OD600, basal, 24 h (AID 1177).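 Further: cultures grown under basal conditions with no added stressor; test concentration not given here.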 As to conditions: OD600, 24 h, higher = more signal, called active from +8 up or from −8 down.
The nature of experiment [7]: E. coli acrAB mutant growth effects, primary screen, E. coli filamentation inducers, strain DRC39, OD650, 24 h (AID 1178).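 Further: growth measured as culture turbidity by optical density at 650 nm; test concentration not given here.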 As to conditions: higher = more signal, called active from +8 up or from −8 down.
The nature of experiment [8]: E. coli acrAB mutant growth effects, primary screen, E. coli filamentation inducers, strain DRC39, OD650, 48 h (AID 1179).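 Further: screen aims at cell division blockers that make cells filament.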 As to conditions: E. coli DRC39 delta-acrAB growth, higher = more signal, called active from +8 up or from −8 down.
Experiment [9] is described as follows: RPMI8226 myeloma cell viability, profiling panel, resazurin fluorescence, basal, 24 h, PK04 Diversity Set (AID 1180).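 Further: RPMI8826 multiple myeloma cell line at 5000 cells per well; test concentration not given here.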 The note with it: higher = more signal.
In experiment [10] the target is E3 ubiquitin-protein ligase XIAP (Homo sapiens) (UniProt P98170). In words: XIAP binders, primary screen, biophysical, small-molecule microarray, fluorescence 635 nm (AID 1181).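 Further: score merges 667 nm emission and signal to noise over triplicate slides.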 As to conditions: small-molecule microarray binding, higher = more signal.
Chain of E3 ubiquitin-protein ligase XIAP (Homo sapiens) (P98170 whole entry, looked up): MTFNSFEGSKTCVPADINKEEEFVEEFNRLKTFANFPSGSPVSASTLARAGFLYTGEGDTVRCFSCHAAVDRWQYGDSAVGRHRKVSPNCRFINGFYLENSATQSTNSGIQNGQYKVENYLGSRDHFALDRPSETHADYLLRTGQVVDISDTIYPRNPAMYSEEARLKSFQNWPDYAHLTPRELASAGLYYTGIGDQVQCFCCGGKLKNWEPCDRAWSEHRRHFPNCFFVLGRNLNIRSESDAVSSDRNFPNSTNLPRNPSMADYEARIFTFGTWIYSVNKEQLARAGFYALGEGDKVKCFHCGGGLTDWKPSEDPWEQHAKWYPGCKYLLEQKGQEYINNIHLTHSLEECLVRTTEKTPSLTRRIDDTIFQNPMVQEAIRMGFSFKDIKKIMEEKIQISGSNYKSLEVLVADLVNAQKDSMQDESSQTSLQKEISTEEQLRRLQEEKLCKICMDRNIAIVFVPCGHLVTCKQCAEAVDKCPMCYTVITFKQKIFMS

Here are results for 12 compounds from PubChem BioAssay.

Molecules are shown by their SMILES. The source made the active and inactive calls. Unless noted, how the calls were made is not given here.

Regarding `[N-]=[N+]=Nc1ccccc1[C@H]1OC(c2ccc(OCCCO)cc2)=N[C@@]1(Cc1ccccc1)C(=O)NCc1ccccc1`, the z-score is -0.171 in experiment [1]; -1.95 (inactive) in [2]; -3.89 (inactive) in [3]; 0.124 (inactive) in [5]; -0.947 (inactive) in [6]; 2.01 (inactive) in experiment [7]. Moreover, the z-score in experiment [8] was 1.76 (inactive); in experiment [9], -3.99. Also, the composite z-score was 0.928 (inactive) in [4] and 0.0917 in experiment [10].

`OCc1ccc(-c2cc[n+](Cc3cccc(OC(F)(F)F)c3)cc2)cc1`: the z-score in experiment [1] is -0.0785; in experiment [2], -0.615 (inactive); in experiment [3], -0.297 (inactive); in experiment [5], 0.282 (inactive); in experiment [6], -0.327 (inactive); in experiment [7], 0.188 (inactive). The z-score in [8] was 0.147 (inactive); in experiment [9] it was -0.784. The composite z-score was -5.09 (inactive) in experiment [4] and 0.222 in experiment [10].

Consider `COC(=O)[C@@]1(Cc2ccc(OC)cc2)[C@H]2c3cc(C(=O)N4CCCC4)n(CCF)c3C[C@H]2CN1C(=O)c1ccccc1`, for which the z-score in experiment [1] is -0.952; in experiment [2], 1.1 (inactive); in [3], -2.21 (inactive); in [5], 1.06 (inactive); in experiment [6], 0.977 (inactive); in experiment [7] it was -1.52 (inactive). Further, the z-score was -1.09 (inactive) in [8] and -1.72 in [9]. In addition, the values for the composite z-score in experiment [4] and in experiment [10] were 0.0648 (inactive) and -0.0471, respectively.

Take `O=C1O[C@@H](c2ccccc2)[C@@H](c2ccccc2)N2[C@@H](c3ccc(O)cc3)[C@]3(C(=O)Nc4ccc(C#CC5=CCCCC5)cc43)[C@@H](C(=O)Nc3nc4ccccc4s3)[C@H]12`: the z-score is 0.235 in experiment [1]; -0.826 (inactive) in experiment [2]; -0.139 (inactive) in [3]; 2.14 (inactive) in experiment [5]; 0.137 (inactive) in [6]; 0.591 (inactive) in [7]. In addition, the z-score is 0.986 (inactive) in [8] and -0.595 in [9]. In addition, the figures for the composite z-score in experiment [4] and in experiment [10] were -0.504 (inactive) and -0.0925, respectively.

With `[N-]=[N+]=NCc1ccccc1[C@H]1OC(c2ccc(OCCCO)cc2)=N[C@@]1(Cc1ccccc1N=[N+]=[N-])C(=O)N1CCCCC1`, the z-score is -0.585 in [1]; -0.707 (inactive) in [2]; -2.42 (inactive) in experiment [3]; 0.879 (inactive) in experiment [5]; 1.66 (inactive) in experiment [6]; -0.457 (inactive) in experiment [7]. Moreover, the z-score is 0.495 (inactive) in [8] and -2.94 in experiment [9]. In addition, the composite z-score in experiment [4] is -0.062 (inactive); in experiment [10] it was -0.0062.

`COc1ccc([Si](C)(C)[C@@H]2[C@@H](CCO)O[C@]3(C(=O)N(Cc4ccccc4)c4ccc(N5CCCCC5=O)cc43)[C@H]2C)cc1`: the z-score in experiment [1] is -1.62; in experiment [2] it was 0.86 (inactive); in experiment [3] it was -3.11 (inactive); in experiment [5], -0.565 (inactive); in experiment [6] it was 3.49 (inactive); in [7], -0.277 (inactive). The z-score in [8] is -0.18 (inactive); in experiment [9], -2.29. Also, the composite z-score in [4] was -2.04 (inactive); in experiment [10] it was -0.0826.

With `Cc1ccc(F)cc1S(=O)(=O)N[C@@H]1CCN(C(=O)c2ccc(OC(C)C)cc2)C1`, the z-score was 0.157 in [1]; -2.17 (inactive) in experiment [2]; 0.554 (inactive) in experiment [3]; -0.165 (inactive) in [5]; -0.455 (inactive) in experiment [6]; 1.16 (inactive) in experiment [7]. The values for the z-score in [8] and in [9] were 0.427 (inactive) and 0.339, respectively. Also, the results for the composite z-score in experiment [4] and in experiment [10] were -0.431 (inactive) and 0.0336, respectively.

`CCCCCCC#C[Si](O[C@H](c1ccccc1)c1cn(Cc2cccc(Cl)c2)nn1)(C(C)C)C(C)C`: the z-score in experiment [1] was 0.809; in experiment [2] it was -0.419 (inactive); in experiment [3] it was 1.31 (inactive); in experiment [5] it was 0.101 (inactive); in experiment [6] it was 0.738 (inactive); in [7], 0.804 (inactive). Further, the z-score in experiment [8] was 1.19 (inactive); in experiment [9], 2.01. For the same compound, the figures for the composite z-score in [4] and in experiment [10] were -0.0872 (inactive) and -0.0447, respectively.

`CCN(CC)c1ccc(N2CC=CC34O[C@@H]5/C=C\CCCOC(=O)C5[C@H]3C(=O)N(CCCCCO)[C@@H]4C2=O)cc1` (stereo not given in full): the z-score in [1] was -0.162; in experiment [2] it was -0.606 (inactive); in experiment [3] it was 0.361 (inactive); in experiment [5], -0.553 (inactive); in experiment [6], -0.27 (inactive); in experiment [7], -0.388 (inactive). The z-score in [8] is -0.241 (inactive); in [9] it was 0.681. Further, the composite z-score in experiment [4] is -0.706 (inactive); in experiment [10], -0.0264.

With `O=C1NC(=O)C2C1C=CC(C(O)c1ccc3c(c1)OCO3)N2Nc1ccc(Cl)cc1Cl` (stereo not given), the z-score in [1] was -0.996; in [2] it was -14 (active); in experiment [3], -1.33 (inactive); in experiment [5], 1.38 (inactive); in experiment [6] it was -0.101 (inactive); in experiment [7], -0.145 (inactive). For the same compound, the figures for the z-score in experiment [8] and in [9] were -2.73 (inactive) and -0.93, respectively. Further, the composite z-score in experiment [4] is -0.703 (inactive); in experiment [10], 0.205.

Consider `COc1ccc([Si](C)(C)[C@H]2[C@H](CC(=O)N3CCC[C@H]3CO)O[C@@]3(C(=O)N(Cc4ccc(N5C(=O)c6cccc7cccc5c67)cc4)c4ccccc43)[C@@H]2C)cc1`, for which the z-score in experiment [1] is -1.83; in experiment [2] it was 0.147 (inactive); in experiment [3], -1.61 (inactive); in experiment [5] it was 0.189 (inactive); in experiment [6] it was 1.02 (inactive); in experiment [7], -0.788 (inactive). In addition, the z-score was -0.848 (inactive) in [8] and -1.16 in experiment [9]. For the same compound, the composite z-score in experiment [4] was -1.84 (inactive); in experiment [10] it was -0.392.

Consider `CCOC(=O)C[C@H]1[C@H](OC(=O)c2cc3ccccc3oc2=O)[C@@H](NC(=O)c2ccc3ccccc3n2)c2cc(OCCCO)ccc2N1C(=O)c1ccc2ccccc2n1`, for which the z-score in experiment [1] is 0.165; in experiment [2], -0.535 (inactive); in [3], 0.35 (inactive); in experiment [5], -0.766 (inactive); in [6], -0.361 (inactive); in experiment [7], 1.72 (inactive). Also, the z-score is 0.627 (inactive) in [8] and -0.594 in experiment [9]. Besides, the results for the composite z-score in experiment [4] and in experiment [10] were 0.315 (inactive) and 0.035, respectively.
